According to PubChem BioAssay AID493169 (National Center for Advancing Translational Sciences (NCATS), 2011):
Records with an inconclusive call do not appear. Entries that show only a call come without a potency. Active and inactive are the calls of the source. Calls come from the whole dose curve; as a rule, active = well fitted inhibition curve with a large enough effect; inconclusive = small, poorly fitted or top-dose-only effect; inactive = flat fitted curve, though single readings scatter.

Experiment: CHOP2 Reporter Counterscreen Assay for Inhibitors of Ubiquitin-specific Protease USP2a;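 note: activated enterokinase alone at 50 pM in a cell-free format rather than USP2a or CHOP2; nearly all actives have a fitted effect of over 55% in size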
Details: purified enterokinase, fluorogenic substrate, 485/531 nm; series mostly up to 38.3 µM
How it was run: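 Fluorescence (485/531 nm) read 10 min after adding 25nM reporter substrate to 50 pM activated EK preincubated 30 min RT with compound; Tris pH 8.0/CaCl2/CHAPS buffer. Data normalized to buffer-alone inhibition; concentration-response curves fitted.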
Potency is the fitted concentration of half-maximal effect.

SMILES	Potency
CCCSCCCNC(=O)CC1Oc2ccccc2NC1=O (stereo not given)	inactive
COc1cccc(C(=O)NC(C)c2ccc(-c3ccccc3)cc2)c1OC (stereo not given)	inactive
O=C(/C=C1\NC2(CCCC2)Cc2ccccc21)C(=O)N/N=C/c1ccc(O)c(O)c1	4.47 µM (active)
Nc1ccc2nc(-c3ccc(N)c(Cl)c3)[nH]c2c1	inactive
CC(C)(C)c1cc(Br)ccc1OCC(=O)Nc1ncn[nH]1	inactive
O=C(N/C(=C/c1cccnc1)C(=O)N1CCOCC1)c1ccco1	inactive
Cc1ccc(-c2nc(N/N=C/c3ccncc3)c3ccccc3n2)cc1	inactive
CC(C(=O)Nc1ccc(C(=O)O)c(O)c1)N1C(=O)/C(=C\c2ccco2)SC1=S (stereo not given)	7.94 µM (active)
COc1ccc(-c2[nH]ncc2/C=C(/C#N)C(=O)NC2CCCCC2)cc1	inactive
O=C(Nc1nnc(SCCC2OCCO2)s1)C1CC(=O)N(c2ccc(F)cc2)C1 (stereo not given)	11.2 µM (active)
Cc1ccc(C(=O)N(c2c(C)n(C)n(-c3ccccc3)c2=O)C(C)C)cc1	inactive
COc1ccccc1C(=O)n1nc(-c2cccnc2)nc1NCc1ccccc1	1 µM (active)
COc1cc2c(ccc3cc(OC)c(OC)c(O)c32)cc1O	5.62 µM (active)
Nc1c(C(=O)Nc2ccc(Cl)cc2)oc2ccccc12	inactive
CC(C)(C)NC(=O)C(c1ccco1)N(C(=O)c1ccc(CN2CCOCC2)o1)c1ccccc1 (stereo not given)	inactive
Cc1ccccc1[C@@H]1C(C#N)=C(N)S[C@H]1C(=O)c1ccccc1	inactive
O=C(O)CP(=O)(c1ccccc1)c1ccccc1	inactive
CC(/C=N/NC(=O)c1cc(-c2cccs2)[nH]n1)=C\c1ccccc1	inactive
Nn1c(Nc2ccccc2)nc2ccccc2c1=O	inactive
CN(C)c1ccc(-c2ccccc2)nn1	inactive
COc1cccc(N2CCN(C(=O)CN(C)S(=O)(=O)c3ccc4c(c3)CCC(=O)N4)CC2)c1	inactive
Cc1ccc(C2=[N+]([O-])C(C)N(O)C2(C)C)o1 (stereo not given)	inactive
COc1ccc(-n2c(SCC(=O)N3CCN(c4ccccc4)CC3)nc3c(c2=O)SCC3)cc1	inactive
O=C(CSc1nccc(=O)[nH]1)N1N=C2/C(=C/c3ccco3)CCCC2C1c1ccco1 (stereo not given)	8.91 µM (active)
Cc1n[nH]c(C)c1S(=O)(=O)N1CCCC(C(=O)NC2CCCc3ccccc32)C1 (stereo not given)	inactive
